# Screens (PubChem)
# Rows were chosen to be rich in hits. Some 18% of all compounds tested hit in one or more screens of this group.
# PLK1 PBD block: qHTS for Inhibitors of PLK1-PDB (polo-like kinase 1 - polo-box domain): Primary Screen; AID 720504, 2013; Plk1 PBD binding of FITC phosphopeptide, fluorescence polarization; Potency, µM, inactives show max response, negative = inhibition, usual class: inhibitors; Serine/threonine-protein kinase PLK1 (Homo sapiens), P53350; 360,000 tested, 2.8% active; also: series mostly up to about 57 µM; nearly all actives have a fitted effect of over 65% in size
# DT40 TDP1 CPT: qHTS for Inhibitors of human tyrosyl-DNA phosphodiesterase 1 (TDP1): qHTS in cells in presence of CPT; chicken DT40 Tdp1-/-;hTDP1 cells + 20 nM CPT, ATP luminescence, 48 h; Potency, µM (highest dose often 46.2 µM), for the others: top-dose activity change, negative = growth inhibition, hits mostly inhibitors; 420,000 tested, 12% active; also: nearly all actives have a fitted effect of over 55% in size
#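 Cell growth measured by CellTiter-Glo luminescence after a minimum 48 h, 37 C compound exposure with 20 nM CPT in Tdp1-knockout DT40 cells stably expressing hTDP1, seeded 400/well; qHTS titration format.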
# VDR inhibitor: Inhibitors of the vitamin D receptor (VDR): qHTS; VDR-SRC2-3 peptide fluorescence polarization, 2 h; 400,000 tested, 0.93% active; AID 504847, 2011; Potency, µM, for the others: max response, negative = inhibition, usual class: inhibitors; Vitamin D3 receptor (Homo sapiens), P11473
# Target sequence (P11473 whole entry, looked up): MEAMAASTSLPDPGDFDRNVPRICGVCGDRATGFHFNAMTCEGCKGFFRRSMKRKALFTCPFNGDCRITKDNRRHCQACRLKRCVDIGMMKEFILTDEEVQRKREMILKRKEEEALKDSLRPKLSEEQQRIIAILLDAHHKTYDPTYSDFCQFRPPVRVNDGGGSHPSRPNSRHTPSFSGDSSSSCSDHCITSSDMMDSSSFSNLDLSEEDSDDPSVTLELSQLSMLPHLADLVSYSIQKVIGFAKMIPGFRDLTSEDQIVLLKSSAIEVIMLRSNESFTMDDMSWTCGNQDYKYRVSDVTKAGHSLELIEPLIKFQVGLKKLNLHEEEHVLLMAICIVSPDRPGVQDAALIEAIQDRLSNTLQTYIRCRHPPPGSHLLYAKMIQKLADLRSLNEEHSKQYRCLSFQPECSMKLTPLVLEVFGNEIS
#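 After 23 nl compound addition and a short centrifugation, plates sat for 2 hours at ambient temperature; polarization of fluorescence then indicated loss of VDR binding to peptide SRC2-3.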
# TDP1 block: qHTS Assay for Inhibitors of Tyrosyl-DNA Phosphodiesterase (TDP1) | recombinant TDP1, AlphaScreen DNA substrate cleavage | Potency, µM (top dose mostly 130 µM), inactives show at the highest dose activity change, negative = inhibition, actives largely listed as inhibitors | 350,000 tested, 0.28% active | Tyrosyl-DNA phosphodiesterase 1 (Homo sapiens), Q9NUW8; also: nearly all actives have a fitted effect of over 40% in size
#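 Here, a 5' biotin and 3' phosphotyrosine-FITC DNA oligonucleotide reports Tdp1 activity: intact substrate bridges AlphaScreen beads, while cleavage leaves a 3' phosphate and drops signal. All incubations at room temperature.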
# GCN5L2 inh: qHTS Assay for Inhibitors of GCN5L2; 390,000 tested, 0.21% active; AID 504327, 2011; GCN5L2 HAT assay, ThioGlo1 CoA-SH fluorescence; Histone acetyltransferase KAT2A (Homo sapiens), Q92830; Potency, µM (titrated, usually from 58.9 µM), without a hit: at the highest dose activity change, negative = inhibition, most hits filed as inhibitors
#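 qHTS, 1536-well. 20nM enzyme, pH 7.5 HEPES/EDTA/Tween-20 buffer; 15 min compound preinc., RT. Start: 75uM H3(1-25), 70uM AcCoA, 50uM ThioGlo1. Read Ex340/Em540 at t=0 (autofluorescence flag) and t=20 min.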
# TDP1 cell noCPT: qHTS for Inhibitors of human tyrosyl-DNA phosphodiesterase 1 (TDP1): qHTS in cells in absence of CPT; DT40 Tdp1-/- hTDP1 cells, no CPT, ATP luminescence, 48 h; Potency, µM (titrated, usually from 46.2 µM), for inactives: at the highest dose activity change, negative = growth inhibition, actives largely listed as inhibitors; 420,000 tested, 15% active; AID 686978, 2013; also: nearly all actives have a fitted effect of over 55% in size
#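 Chicken DT40 Tdp1-/- cells complemented with human TDP1, screened without camptothecin (DMSO vehicle only), 400 cells/well. Compounds pin-transferred, cells incubated at 37 °C for at least 48 hr. Growth read as ATP-dependent luminescence (CellTiter-Glo, 30 min at RT).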
# The depositor's hits bear a star; ? = inconclusive; · = no result given; [ ] = dose if it differs, or a comment. Calls follow the shape of the dose curve; as a rule, active = well fitted curve in the direction sought with a large enough effect; inconclusive = small, poorly fitted or top-dose-only effect, or another doubt; inactive = no such curve, though single readings can be large; an effect the other way counts as inactive or inconclusive. % is scaled to controls: 0 for no effect and ±100 for the full control effect; potency is read from the fitted curve at half-maximal effect.
SMILES,PLK1 PBD block,DT40 TDP1 CPT,VDR inhibitor,TDP1 block,GCN5L2 inh,TDP1 cell noCPT
COc1cc(OC)c(C2=NOC(C(=O)NCc3cccnc3)C2)cc1Cl (stereo not drawn),2%,?,-7%,·,-5%,15µM*
Cc1ccc(C(C)C)c(OCC(=O)Nc2c(C(=O)c3ccccc3)oc3ccccc23)c1,·,-10%,-7%,-2%,-6%,?
COc1ccc([C@H]2CC(=O)C=C(c3cc(F)ccc3OC)C2)cc1,0%,?,-20%,-3%,-2%,-58%
Cc1cccc(NC(=O)CSc2ccc(-c3sc(-c4ccccc4)nc3C)nn2)c1C,·,?,4%,10%,0%,?
O=C(CSc1nccn1-c1cccc(Cl)c1)Nc1cccc2ccccc12,·,?,4%,7%,-8%,?
C=CCNC(=O)c1ccc(-n2cccc2)cc1,0%,?,-12%,0%,-10%,?
O=C(CSc1nc2c(oc3ccccc32)c(=O)n1Cc1ccco1)Nc1cccc(Cl)c1,·,?,-14%,-2%,-6%,21µM*
CC(=O)Nc1ccc(NCN2C(=O)[C@@H]3[C@H]4CC[C@H](C4)[C@@H]3C2=O)cc1,2%,-29%,-6%,3%,-13%,-20%
O=C(NCCc1ccc(Cl)cc1)c1cc(-c2ccccn2)nc2ccccc12,19µM*,?,-24%,2%,-5%,?
COc1ccc(CN(C)C(=O)c2[nH]c(C)c(C(C)=O)c2C)cc1F,1%,?,-17%,0%,-12%,15µM*
O=C(c1sc2cc(Cl)ccc2c1Cl)N1CCN(CCc2ccccn2)CC1,-4%,-22%,-8%,3%,0%,?
CCOc1cc(CNC(=O)c2ccc(Cn3c(=O)c4cccn4c4cccnc43)cc2)ccc1OC,·,-28%,7%,8%,2%,?
NC(=O)NCC(N)C(=O)O (stereo not drawn),·,1%,11%,7%[56.1 µM],-12%,-5%
CCOC(=O)Cn1c(-c2cccnc2)nc(-c2ccccc2)c1-c1ccccc1,-18%,?,3%,·,-2%,23µM*
C[C@]12C[C@@](C)(C=C1/C=C/c1ccc(C(F)(F)F)cc1)C(=O)C[C@H]2c1ccc(C(F)(F)F)cc1,·,·,2%,0%,·,·
COc1cc(C(=O)Nc2sc3c(c2C(=O)NCc2ccco2)CCCC3)cc(OC)c1OC,-2%,?,-5%,-2%,-14%[0.501 µM],21µM*
COc1ccc(C[C@H]2CN3C(=NC[C@@H]3Cc3ccc(O)cc3)N2C[C@H](C)NC(=O)c2ccc(C)c(Br)c2)cc1,-23%,4.6µM*,-17%,·,5%,21µM*
Cc1ccc2c(c1)c1c(c(=O)n(-c3cccc(Cl)c3)c(=O)n1CC(=O)Nc1c(C)cccc1C)n2C,·,-7%,7%,9%,-6%,0%
COc1ccc2oc(=N)c(C(=O)Nc3ccccc3Cl)cc2c1,-3%,-26%,-23%,·,-7%,-21%
C=CC[C@@H](Cc1ccc(F)cc1)C(=O)OC[C@@H]1CCCN1C(=O)[C@@H](CC=C)CC(=O)N(CCO)Cc1ccccc1,-11%,?,-9%,0%,-5%,15µM*
Cc1ccc(C(=O)N(C)CCOc2ccccc2)cc1S(=O)(=O)N1CCCCC1,-3%,18µM*,-12%,4%,3%,?
CCN1C(=O)C(O)(C2COC(C)(C)CC2=O)c2ccccc21 (stereo not drawn),3%,13µM*,-1%,2%,-4%,8.2µM*
CCOc1cc(N2CCOCC2)c(OCC)cc1NC(=O)C(NC(=O)c1ccco1)C(C)C (stereo not drawn),-9%,-27%,-4%,1%,-2%,12µM*
CCOc1ccc(-n2c(SCC(N)=O)nc3sc4c(c3c2=O)CCN(C)C4)cc1,-7%,-3%,-1%,-3%,-1%,-8%
NC(N)=[N+]1CCc2ccccc2C1,·,·,2%,11%[56.1 µM],?,·
SMILES,PLK1 PBD block,DT40 TDP1 CPT,VDR inhibitor,TDP1 block,GCN5L2 inh,TDP1 cell noCPT
CCOC(=O)CSc1nc2ccc(NC(C)=O)cc2s1,-19%,-1%,-13%,4%,-5%,-16%
COc1ccc(C(CNC(=O)c2[nH]c(C)c(C(C)=O)c2C)N2CCOCC2)cc1 (stereo not drawn),3%,-27%,-5%,6%,0%,-16%
COc1ccc(NC(C)C(=O)Nc2cccc(S(=O)(=O)N3CCOCC3)c2)cc1OC (stereo not drawn),-2%,9.2µM*,11%,1%,2%,8.2µM*
CCCCC(CC)COS(=O)(=O)O (stereo not drawn),·,6%,2%,·,6%,-16%
Cc1noc(C)c1COc1cccc(C(=O)Nc2ccc(Br)cc2F)c1,-2%,8.2µM*,9%,-4%,-13%,6.5µM*
Cc1ccc(NC2SC(=O)N(Cc3cccc(C(=O)O)c3)C2=O)cc1 (stereo not drawn),21µM*,-11%,4%,-3%,-4%,2%
CN1CCN(c2ccc(NC(=O)c3cc4ccccc4o3)cc2)CC1,-11%,-26%,3%,·,-3%,?
Cc1ccc(CCNC(=O)CCN2N=C(c3ccc(C)cc3)CCC2=O)cc1,·,?,12%,1%,-18%,?
CCOC(=O)c1c(NC(=O)CN2C(=O)NC3(CCCCCC3)C2=O)sc(C)c1-c1ccc(C)cc1,-11%,23µM*,-16%,8%,3%,16µM*
COc1cc2c(cc1OC)C(COc1ccccc1OC)N(C(=O)COc1ccc(Cl)cc1)CC2 (stereo not drawn),·,18µM*,3%,5%,-16%,23µM*
CC(C)C[C@H](NC(=O)c1nc[nH]c1C(=O)NC(c1ccccc1)c1ccccc1)C(=O)OC(C)(C)C,-7%,4.1µM*,-9%,8%,?,18µM*
COc1ccc(NCc2nn(CC(=O)c3ccc(Br)cc3)c3[n+]2CCCCC3)cc1,-17%,?,-20%,10%,1%,16µM*
COc1ccc(Br)cc1CN1CCN(S(=O)(=O)Cc2ccccc2)CC1,-11%,?,-11%,5%,2%,8.2µM*
CCn1c2ccccc2c2cc(CN3CCN(Cc4ccc(Cl)cc4)CC3)ccc21,·,15µM*,2%,4%[12.3 µM],-6%,?
CCCCNC(=O)c1cc2nc(-c3ccc(OC)cc3)cc(C(F)(F)F)n2n1,-15%,?,·,·,·,26µM*
O=C(CNc1ccc(C(F)(F)F)cc1)Nc1cccc(S(=O)(=O)N2CCCCC2)c1,-7%,?,·,·,·,16µM*
